The sample as a whole holds a higher share of hits than the screen did.
AMA1-RON2 inh: disrupts binding of P. falciparum AMA1 to RON2. AlphaScreen AMA1-biotinylated RON2 peptide binding. Potency, µM (highest dose often 58.2 µM), inactives show at the highest dose activity change, negative = inhibition, usual class: inhibitors. 0.2% of 360,000 active. AID 720542; active = well fitted inhibition curve with a large enough effect; inconclusive = small, poorly fitted or top-dose-only effect; inactive = no such curve, though single readings can be large or run the other way;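 also: potency is read from the fitted curve at half-maximal effect; 0% = vehicle wells and -100% = peptide control; nearly all actives have a fitted effect of over 45% in size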
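AMA1 (3D7) with his tag at 25 nM final met compounds first, then biotinylated RON2 peptide at 25 nM; detection used donor plus acceptor beads, 10 µg/mL apiece, read by AlphaScreen after 30 min at room temperature.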
Lassa entry inh: Lassa virus entry inhibition | Potency, µM (series often up to 37.9 µM), for the others: at the top dose activity change, negative = inhibition, actives largely listed as inhibitors | AID 540256 | 1.2% of 300,000 active | Lassa virus pseudotype entry inhibition, cell reporter; calls by dose curve; tested in HEK293 cells; also: potency is read from the fitted curve at half-maximal effect; % is scaled to controls: 0 for no effect and ±100 for the full control effect; nearly all actives have a fitted effect of over 50% in size
CHX counter: counter-screen for Shiga toxin inhibitors: cycloheximide protein synthesis inhibition; cell reporter, cycloheximide protein synthesis inhibition counterscreen; max response, %; 12% of 300,000 active; in the data active = max response mostly above about 13%, no sharp cut-off; inactive = mostly below about 14%; also: read at 38.3 µM for the half of the compounds with a filed dose; 0% is about no effect
Shiga inhibitor: Shiga toxin inhibition | inhibition, % at 38.7 µM | AID 2315 | 9.2% of 290,000 active | Vero cells, Shiga toxin protein synthesis inhibition reporter; in the data active = inhibition mostly above about 28%, no sharp cut-off; inactive = mostly below about 43%; also: 0% is about no effect
MARV entry inh: inhibitors of Marburg virus binding or cell entry | Potency, µM (highest dose often 37.8 µM), for inactives: at the highest dose activity change, negative = inhibition, usual class: inhibitors | Marburg virus pseudotyped entry inhibition, cell reporter | 1.8% of 300,000 active; calls by dose curve; tested in HEK293 cells; also: potency is read from the fitted curve at half-maximal effect; % is scaled to controls: 0 for no effect and ±100 for the full control effect
* hit, by the source's call; u = inconclusive; x = no result given; + = active, no number; [ ] = another dose, or the depositor's remark.

SMILES	AMA1-RON2 inh	Lassa entry inh	CHX counter	Shiga inhibitor	MARV entry inh
COc1ccc(NCc2cc3ccc(OC)cc3n(CC(=O)Nc3ccc(C)c(C)c3)c2=O)cc1	x	2.4%[46.1 µM]	x	x	x
O=S(=O)(c1cccc(-c2nc3ccccc3s2)c1)N1CCOCC1	11.8%	-0.2%	14.0	2.2	-20.1%
CCc1nn2c(=O)cc(COC(=O)C3CCCCC3)nc2s1	x	17.2%[46.1 µM]	x	x	x
CCOC(=O)C1=C(COC(=O)/C=C/c2cccc(OC)c2OC)NC(=O)NC1C (stereo not drawn)	-4.4%	20.0%	39.8*	53.1*	5.8%
O=C(Nc1nnc([C@H]2C[C@H](O)[C@@H](CO)O2)s1)C(c1ccccc1)c1ccccc1	8.0%	x	x	x	x
O=C(COC(=O)c1cc(-c2ccc(Cl)s2)nc2ccccc12)NCc1ccco1	-0.8%	13.8%	15.8*	18.1	u
CCN(Cc1ccccc1)c1ccc(/C=C(\C#N)c2ccccn2)cc1	-11.7%	17.7%	55.6*	98.2*	-18.2%
COc1cccc(NC(=O)C(Cc2ccccc2)NC(=O)C2CCC(C)CC2)c1 (stereo not drawn)	-3.3%	-21.0%	-2.7	18.0	5.3%
Cc1cc(N=Nc2ccccc2C)ccc1N	11.2µM*	-13.7%	x	x	-11.4%[46.1 µM]
CC(NC(=O)c1ccccc1Cl)C1COc2ccccc2O1 (stereo not drawn)	-14.5%	16.0%	31.2*	51.0*	-14.1%[46.1 µM]
Cc1ccc(S(=O)(=O)N[C@@H](CC(C)C)C(=O)N2CCC(C(=O)N[C@H](C(=O)O)C(C)C)CC2)cc1	-5.2%	x	-0.8	-1.7	x
Oc1ccccc1/C=N/Nc1cccc2cccnc12	15.6%	-39.8%	29.6*	101.0*	u
CCc1ccc(NC(=O)NC2CCCCCCC2)cc1	-1.2%	u	53.3*	119.1*	u
CCOc1ccc2nc(N3CCOCC3)nc(C)c2c1	9.4%	u	53.0*	99.3*	u
CC(C)(C)NC(=O)c1cccc(NC(=O)Cc2cccs2)c1	7.9%	u	2.5	-1.8	-0.8%[46.1 µM]
COc1ccc(-n2nnnc2C2CCN(S(=O)(=O)c3ccc(NC(C)=O)cc3)CC2)cc1	x	-4.8%[46.1 µM]	x	x	-26.4%[46.1 µM]
Cc1ccc(OCC(=O)Nc2ccc3c(c2)OCO3)c([N+](=O)[O-])n1	9.0%	u	27.6*	54.4*	-9.4%
Cc1nn(-c2ccc(Br)cc2)c(=O)c2ccccc12	2.3%	u	69.7*	124.6*	u
O=C(Cc1ccccc1)N/N=C/c1ccc2cccc(O)c2n1	28.6%	u	31.6*	37.6	-3.2%[46.1 µM]
Brc1ccc(-c2nnc(-c3cccnc3)o2)cc1	4.3%	u	x	x	7.9%
CC1(OC(=O)C2CCCC2)C(=O)C=C2C=C(c3ccsc3)N(c3cccc(C#N)c3)C=C2C1=O (stereo not drawn)	x	x	x	x	10.8%[14.2 µM]
CN(C)c1cccc(C(=O)NCc2ccccc2Cl)c1	0.7%	-26.1%[46.1 µM]	19.4*	44.7	u
CN(C)CCCNc1nc2cc(-c3ccc(F)cc3)sc2c(=O)n1C	7.9%	x	x	x	x
O=C(NCCc1c[nH]c2ccccc12)Nc1ccccc1	-2.2%	u	24.0*	14.5	-6.5%
CCc1ccc(C(=O)/C=C/c2ccc([N+](=O)[O-])o2)cc1	8.7%	u	12.6*	18.1	u
SMILES	AMA1-RON2 inh	Lassa entry inh	CHX counter	Shiga inhibitor	MARV entry inh
CCOc1cc(C2Nc3ccccc3NC3=C2C(=O)CC(C)(C)C3)ccc1O (stereo not drawn)	59.9%	x	13.8*	7.5	x
O=C(CCc1ccc(O)cc1)c1c(O)cc(O)cc1O	9.8%	u	19.7*	15.1	u
CC(C)N(C)c1ncnc2c1ncn2[C@H]1CN(Cc2ccc(-c3ccccc3)cc2)C[C@@H](CO)O1	-23.3%	x	x	x	x
Cc1nnc(NC(=O)C2CCN(C(=O)c3ccco3)CC2)s1	1.9%	0.5%[46.1 µM]	-1.8	-10.7	-0.8%[46.1 µM]
Fc1cccc(-c2cc3nc(-c4ccccc4)cc(N4CCC5(CC4)OCCO5)n3n2)c1	64.5%	u	-4.2	-0.7	u
COc1ccc(COC(=O)c2c(C)nn(-c3ccccc3)c2Cl)cc1	26.9%	u	22.3*	39.5*	27.5%[46.1 µM]
CCN(CC)CCNC(=O)c1ccc(NC(C)=O)cc1	5.9%	25.1%	-0.1	8.0	u
Fc1ccccc1CSc1nc2ccccc2[nH]1	6.6%	u	53.6*	86.1*	u
COc1ccc(/C=N/NC(=O)c2cccc(NC(=O)c3ccccc3Cl)c2)cc1	11.1%	u	49.5*	40.5	u
CCCC(CCC)C(=O)Nc1ccc2c(c1)N(C(=O)CCN1CCN(C)CC1)c1ccccc1CC2	-2.7%	-1.3%	-3.0	-5.7	11.2µM*
O=C(CS(=O)(=O)c1cccc2nsnc12)NCc1ccccc1	x	0.5%[46.1 µM]	x	x	x
O=S(=O)(NC1CCCCC1Oc1ccccc1)c1ccccc1 (stereo not drawn)	17.9%	-0.8%	-2.9	-4.1	u
O=C(C1=C(O)C(=O)N(CCN2CCOCC2)[C@H]1c1cccnc1)c1cc2ccccc2o1	x	x	x	x	0.8%
CCN(CC)S(=O)(=O)c1ccc(Cl)c(NC(=O)c2cc(Cl)cc(Cl)c2)c1	-11.0%	10.8%	0.7	-16.7	u
O=C(Nc1ccccc1)C1CCCCC1	0.3%	10.3%	6.5	5.3	-5.9%
C/C(=C\COc1c2ccoc2cc2oc(=O)ccc12)CCC(O)C(C)(C)O (stereo not drawn)	x	x	-7.7	2.6	x
N#Cc1ccc(C(=O)N2CCCCC2c2cc(C(=O)Nc3ccc4c(c3)OCO4)no2)cc1 (stereo not drawn)	-14.4%	x	x	x	x
NC(=O)c1c(-c2ccc(Cl)cc2Cl)csc1NC(=O)Cc1ccccc1	-23.4%	-11.6%	15.8*	11.0	u
CN(CCC#N)c1ccc(/C=C(\C#N)c2ccccn2)cc1	5.8%	2.24µM*	48.2*	+	8.2µM*
CCc1ccc(CNC(=O)c2ccc(NC(=O)C3=CSCCO3)cc2)cc1	-7.3%	x	32.9*	21.1*	x
CCCN1Cc2cccc(C(=O)Nc3ccc(-c4nc5ccccc5[nH]4)cc3)c2C1=O	0.4%	8.8%	18.2*	8.3	3.4%
CN1C(=O)C[C@@H](N2CCN(c3ccc(Cl)c(Cl)c3)CC2)C1=O	x	x	x	x	-7.5%
OCC1CCCN(c2nc(CN3CCCCC3)nc3scc(-c4ccccc4)c23)C1 (stereo not drawn)	-0.2%	u	-3.4	-8.1	u
Cc1cccc(C)c1NC(=O)Nc1ccc2c(c1)OCO2	1.0%	24.0%	27.0	37.7	9.9%[46.1 µM]
COc1ccccc1N1CCN(C(=O)Cn2ncc3ccsc3c2=O)CC1	x	3.7%[46.1 µM]	x	x	13.1%[46.1 µM]
Cc1ccc2c(c1)nnn2C1CCN(CC(=O)Nc2ccc(F)cc2)CC1	-18.8%	7.2%	0.8	-3.7	-15.3%[46.1 µM]
CCc1nc2ccc(C(=O)NC3CCN(Cc4ccccc4)CC3)cn2c1N(C)Cc1ccc(N(C)C)cc1	22.4µM*	x	x	x	x
Nn1cnnc1SCC(=O)Nc1ccc2c(c1)OCCO2	-5.9%	19.8%	11.6*	13.9	17.6%
Cc1cc(C(=O)N2CCC(CO)(Cc3cccc(C(F)(F)F)c3)CC2)n[nH]1	-9.6%	x	7.7	1.1	x
